The panel holds about 79,000 compounds, 15% with a hit somewhere; the sample as a whole holds those more often. Rule as the data show it: active = growth inhibition above about 70%; inactive = the rest. Where a SMILES comes first, the peptide text is derived from it.
Assays:
[1] = NCI Yeast Anticancer Drug Screen. Data for the rad50 strain (AID 155);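 also: 0% = growth of vehicle-only cultures of the same strain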; settings: S. cerevisiae rad50 strain growth inhibition; at 50.0 µM; hits give high values
Summary of the method: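 Genetically altered yeast (DNA repair pathway); compound treatment; growth inhibition vs vehicle ctrl.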

[2] = NCI Yeast Anticancer Drug Screen. Data for the mec2-1 strain (AID 157); settings: S. cerevisiae mec2-1 strain, at 50.0 µM, hits give high values
Summary of the method: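 Yeast mec2-1 mutant treated with compound. Readout: growth inhibition vs vehicle controls.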

[3] = NCI Yeast Anticancer Drug Screen. Data for the sgs1 mgt1 strain (AID 161);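 also: 0% = growth of cultures given vehicle only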; settings: S. cerevisiae sgs1 mgt1 strain, at 50.0 µM, hits give high values
Summary of the method: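 Inhibition of yeast growth, normalised to vehicle-treated controls, is reported for a strain bearing genetic alterations in DNA damage repair.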

[4] = NCI Yeast Anticancer Drug Screen. Data for the cln2 rad14 strain (AID 165);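 also: 0% = growth equal to vehicle treated cultures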; settings: S. cerevisiae cln2 rad14 strain, at 50.0 µM, hits give high values
Summary of the method: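 cln2 rad14 yeast strain; compound exposure; growth inhibition read vs vehicle controls.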

[5] = NCI Yeast Anticancer Drug Screen. Data for the bub3 strain (AID 167); settings: S. cerevisiae bub3 mutant strain, at 50.0 µM, hits give high values
Summary of the method: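 Yeast carrying a defined mutation is treated with each compound, and growth is compared with that of vehicle-exposed cells to give inhibition.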

[6] = NCI Yeast Anticancer Drug Screen. Data for the mlh1 rad18 strain (AID 175); settings: S. cerevisiae mlh1 rad18 strain growth inhibition; at 50.0 µM; hits give high values
Summary of the method: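 Yeast w/ defined DNA-repair lesions; compound exposure; growth vs vehicle controls → % inhibition.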

Measured: growth inhibition

CN1CCN(C(=S)N(C(=O)c2ccc(Cl)cc2)C2CCCCC2)CC1
inactive: [1] -67% | [2] -53.4% | [3] -54.8% | [4] -26.4% | [5] -66.9% | [6] -65.7%

O=C(NCC1CC1)Nc1cccc2ccccc12
inactive: [1] -19.1% | [2] -3.4% | [3] -2% | [4] -54.7% | [5] -14% | [6] -5.1%

N#CC1(N=Cc2ccc3c(c2)OCO3)c2ccccc2-c2ccccc21
inactive: [1] 15.2% | [2] 6.85% | [3] 5.8% | [4] -9.35% | [5] 8.55% | [6] 4.95%

O=C1CC2C(=O)N(Cc3ccccc3)C(=O)C2C(=O)N1 (configuration not stated)
inactive: [1] -3.1% | [2] -12.9% | [3] -5.3% | [4] 1.85% | [5] -3.1% | [6] 1.25%

C/C(Cc1ccccc1)=N\NC(N)=S
inactive: [1] 13.3% | [2] 1.15% | [3] 27.6% | [4] -12.7% | [5] 8.5% | [6] 29.5%

COC(=O)c1cccc2cnccc12
inactive: [1] 2.2% | [2] -5.7% | [3] 3.6% | [4] -48% | [5] 7.65% | [6] 3.75%

CC(=O)OC1[C@H](OC(C)=O)C2=C(C)[C@@H](OC(C)=O)C[C@@]2(C(C)(C)O)[C@@H](OC(C)=O)[C@H]2[C@@]1(C)[C@@H](OC(C)=O)CC(OC(C)=O)[C@]21CO1 (some centres not stated)
inactive: [1] 3.4% | [2] 29.9% | [3] -20.3% | [4] 7.05% | [5] -32.8% | [6] -59%

COC1=C(N)C(=O)c2nc(C)ccc2C1=O
inactive: [1] 45.8% | [2] 44.4% | [3] 55.5% | [4] -3.9% | [5] 56.9% | [6] 66.5%

[N-]=[N+]=NC1(Cc2ccccc2)C(=O)Nc2ccccc2C1=O (configuration not stated)
inactive: [1] 0.8% | [2] -10.1% | [3] -19.4% | [4] 4.2% | [5] -5.65% | [6] -16%

CC(C)(C)c1onc2c1C(=O)c1ccccc1-2
inactive: [1] -3.7% | [2] -2.55% | [3] 1.35% | [4] -5.9% | [5] 25.9% | [6] -2.75%

Cc1ccc2c(c1)Nc1ccccc1P2(=O)O
inactive: [1] 7.8% | [2] -3.15% | [3] -40% | [4] 37.6% | [5] 14.3% | [6] -15.4%

CN(C)c1nc2ccccn2c1C(=O)c1ccccc1
inactive: [1] 4.85% | [2] -0.1% | [3] -12.8% | [4] -19.4% | [5] -0.6% | [6] -5.5%

COc1cc(CNc2cnc3cc(N)ccc3n2)cc(OC)c1OC
inactive: [1] -32.5% | [2] -26.8% | [3] -66.3% | [4] -18% | [5] -21.7% | [6] -30.6%

CC(=O)C1CCC2C3CCC4CC5(CCC4(C)C3C(=O)CC12C)NC(C(=O)O)CS5 (configuration not stated)
inactive: [1] 2.25% | [2] 3.4% | [3] 5.85% | [4] -6.25% | [5] -0.6% | [6] -1.35%

Cc1c(C2(c3cc(C(C)C)c(O)c(CN(CC(=O)O)CC(=O)O)c3C)OS(=O)(=O)c3ccccc32)cc(C(C)C)c(O)c1CN(CC(=O)O)CC(=O)O
inactive: [1] 4.3% | [2] 0.7% | [3] -1.75% | [4] 24.7% | [5] 2.8% | [6] 4.95%

O=C(Nc1ccccc1Br)c1cccc([N+](=O)[O-])c1O
inactive: [1] 37.5% | [2] 35.2% | [3] 45.5% | [4] 38.2% | [5] 29.4% | [6] 37.1%

Cc1cc2nc3[nH]c(=O)c4c(n3c2cc1C)CCC4
inactive: [1] 0% | [2] -6.8% | [3] 0.2% | [4] -8.95% | [5] 8.45% | [6] -15.2%

O=S(=O)(O)c1cccc(/C(=N\Nc2ccccn2)c2ccccn2)c1
inactive: [1] 44% | [2] 25.9% | [3] 59.8% | [4] 40.5% | [5] 51.5% | [6] 45.4%

ClCCCCSC1CCCCC1
inactive: [1] -5.7% | [2] -9.15% | [3] -5.4% | [4] -3.1% | [5] 0.6% | [6] -25.1%

COC(=O)C1CCC=CC1OC(C)=O (configuration not stated)
inactive: [1] 1.65% | [2] -12.6% | [3] 2.6% | [4] 4.45% | [5] 5.25% | [6] 3.2%

CSc1ccc(NC(=O)Nc2cc(C)ccc2Cl)cc1
inactive: [1] -2.05% | [2] 23% | [3] 25.9% | [4] -4.05% | [5] 41.1% | [6] 19.6%

Cn1cc(S(C)=O)c(=O)c2ccccc21 (configuration not stated)
inactive: [1] 2.65% | [2] -1.6% | [3] -5.6% | [4] -13.9% | [5] 8.3% | [6] -2.35%

NC(Cc1cnc[nH]1)C(=O)NC(Cc1ccc(O)cc1)C(=O)O (stereo not drawn) (H-His-Tyr-OH; configuration not given here)
inactive: [1] 7.6% | [2] -23% | [3] 7.2% | [4] 16.6% | [5] 9.85% | [6] 22%

Cc1ccccc1N1CC2CC3C=CC2(C1)O3 (configuration not stated)
inactive: [1] 8.5% | [2] 15.9% | [3] 16.8% | [4] -10.1% | [5] 1.35% | [6] 1.7%

CCC1(O)CCCCC1
inactive: [1] -16.4% | [2] -23.4% | [3] -30.1% | [4] -37.9% | [5] -18.6% | [6] -21.7%

c1ccc2c(c1)CCCN2c1ncnc2ccccc12
inactive: [1] -10.2% | [2] -8.45% | [3] -2.8% | [4] -62.6% | [5] 15.6% | [6] -7.4%

Cc1cccc(C)c1Nc1n[nH]c(=S)s1
inactive: [1] 18.3% | [2] 33.8% | [3] 45.5% | [4] 0.8% | [5] 44.5% | [6] 13.9%

Cc1ccc(-c2c(C#N)c(-c3ccc(Cl)cc3)c(C#N)c(=O)n2NS(=O)(=O)c2ccc(C)cc2)cc1
inactive: [1] 20.9% | [2] 19.8% | [3] 30.4% | [4] 44.6% | [5] 15.7% | [6] 13.2%

CCCC/C(CC)=N\N=C(/CC)CCCC
inactive: [1] 7.3% | [2] 7.2% | [3] 17.9% | [4] -28.2% | [5] 3.15% | [6] 17.5%

O=c1[nH]c(SCc2ccco2)nc2ccccc12
inactive: [1] 0.05% | [2] 12.7% | [3] 6.3% | [4] -23.7% | [5] 1.8% | [6] -1.75%

CN(C)/C=N/NC(=O)C(O)c1ccccc1 (configuration not stated)
inactive: [1] 10.3% | [2] 2.2% | [3] 4.45% | [4] 18.2% | [5] 34.4% | [6] -19.6%

CCn1cnc2c(=O)n(C)c(=O)n(C)c21
inactive: [1] -31.8% | [2] -17.9% | [3] 4% | [4] -36% | [5] -0.55% | [6] -0.95%

COc1ccc(N)c(OC)c1
inactive: [1] -30.6% | [2] -37% | [3] -90% | [4] 12.9% | [5] -39.6% | [6] -34%

COc1cccc2c1C(CO)N1C(C#N)C3CC(C(=O)O)C(C1C2)N3C (configuration not stated)
inactive: [1] 0.25% | [2] -5.9% | [3] -28.3% | [4] 3.4% | [5] 8% | [6] -2.45%

C=CCNC(=S)/N=C\C(C(=O)OCC)=C(/O)C(=O)OCC
inactive: [1] -18.6% | [2] -18.4% | [3] -16.6% | [4] -21.7% | [5] -8.85% | [6] -29.8%

CCOC(=O)C(NC(=O)c1ccccc1)(c1ccc(S(=O)(=O)Nc2onc(C)c2C)cc1)C(F)(F)F (configuration not stated)
inactive: [1] 7.3% | [2] -8.9% | [3] -18.9% | [4] -12.1% | [5] -10.6% | [6] -4.25%

O=[N+]([O-])c1cn(CCNc2c3ccccc3nc3ccccc23)cn1
inactive: [1] 17.4% | [2] -5.35% | [3] 20.4% | [4] 10.6% | [5] -3.85% | [6] 16.8%

CCN(CC)C(=S)N1C(=O)C2C3CCC(O3)C2C1=O (configuration not stated)
inactive: [1] 19.1% | [2] 11.9% | [3] 13.2% | [4] 6.75% | [5] 28.2% | [6] -11.2%

CCN(CC)C(=O)c1ccccc1C
inactive: [1] 17.2% | [2] -2.65% | [3] -9.7% | [4] 6.7% | [5] -3.85% | [6] 0.45%

CC(C)CNC(=O)c1ccccc1
inactive: [1] 0.45% | [2] 5.1% | [3] -1.6% | [4] -3.2% | [5] 0.5% | [6] -4.65%

CN(C)C(=O)CCOc1cccc2ccccc12
inactive: [1] 16.6% | [2] -3.1% | [3] -16% | [4] -69.5% | [5] -20.8% | [6] 1%

CN(C)c1ncnc2nc[nH]c12
inactive: [1] -14.6% | [2] 0.7% | [3] -6.1% | [4] -14.4% | [5] -2.6% | [6] 16.3%
